# Results reported in PubChem BioAssay AID651718 (The Scripps Research Institute Molecular Screening Center, 2012).
# Among all 360,000 compounds or so, about 2,700 (0.75%) were called active. The sample holds actives, similar compounds and a random draw of the others, so the mix is not that of the screen. No stated cut-off is given here; in the data, active means inhibition above about 4.5%; inactive means the rest.
# Tested on: Methionine sulfoxide reductase A (Bos taurus)
# Test: inhibition of methionine sulfoxide reductase A – biochemical, absorbance, bovine, HTS, primary screen (AID 651718);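 further: 0% = vehicle wells with enzyme and 100% = reference inhibitor wells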
# Details: purified bovine MsrA, absorbance read-out; at 15.5 µM; stronger effect = higher value
row,Compound,inhibition
1,C=CCOc1ccc(C2/C(=C(\O)c3c(C)[nH]c(C(=O)OC)c3C)C(=O)C(=O)N2CCN(C)C)cc1 (stereo not drawn),1.79% (inactive)
2,N#Cc1c(N)nc2c3c(sc(=N)c2c1N)NC(=O)CC3c1ccccc1Cl (stereo not drawn),6.25% (active)
3,CSc1nnc(SCc2nc3sc(C(=O)O)c(C)c3c(=O)[nH]2)s1,0% (inactive)
4,CCOC(=O)N1CCN(C(=O)C[C@H]2C[C@@]3(C(=O)OC)C(=C[C@H](C4CCCC4)O[C@@H]3C)N(Cc3ccccc3)C2=O)CC1,-0.08% (inactive)
5,Cc1ccc(-c2ccc(/C=C(\C#N)C(N)=S)o2)c([N+](=O)[O-])c1,10.9% (active)
6,Cc1ccc(Nc2cc(C)nc3c(C)ccc([N+](=O)[O-])c23)cc1,-0.67% (inactive)
7,COC(=O)C1=C(C)N(Cc2ccccc2C(F)(F)F)C(=NCc2ccc(C(F)(F)F)cc2)NC1c1ccc(F)cc1 (stereo not drawn),-2.62% (inactive)
8,Cc1[nH]c2ccccc2c1CC(=O)Nc1ccc(Nc2cccnc2)c(-c2cccc(Cl)c2)c1,0.91% (inactive)
9,O=C(N/N=C\c1ccc(-c2ccc(Cl)c(Cl)c2)o1)C(=O)N1CCCC1,-0.58% (inactive)
10,Cc1sc2c(c1C)c(=O)n(-c1ccccc1)c1nncn21,0.74% (inactive)
11,Cn1c(=O)c2c(SCC(=O)N3CCOCC3)nc(C3CC3)nc2n(C)c1=O,-0.05% (inactive)
12,COc1cc(Cl)c(S(=O)(=O)n2cnc(C)c2)cc1Cl,0.89% (inactive)
13,COc1ccccc1C(=O)N/C(=C/c1ccco1)C(=O)Nc1ccc(C(=O)O)cc1,3.68% (inactive)
14,CC1=NNC(=O)C1CCC(=O)N/N=C\c1ccc(Cl)c(Cl)c1 (stereo not drawn),0.26% (inactive)
15,Cn1c(=NC(=O)c2cnccn2)sc2ccccc21,6.75% (active)
16,COC(=O)C1=C(C)N(Cc2ccccc2C(F)(F)F)C(=NCC2CC2)NC1c1cccc(Cl)c1 (stereo not drawn),-2.13% (inactive)
17,CSc1ccc(/C=C/C(=O)NC23CC4CC(CC(C4)C2)C3)cc1,3.33% (inactive)
18,Cc1ccc(C(=O)Nc2c(C#N)c(C)c(C)n2Cc2ccccc2)cc1,-0.41% (inactive)
19,CCOc1ccccc1/C=N/NC(=O)CNC(=O)COc1ccccc1,0.86% (inactive)
20,COc1ccc(C2/C(=C(/O)c3ccccc3)C(=O)C(=O)N2c2ncccn2)cc1OC (stereo not drawn),1.66% (inactive)
21,CCc1nnc(NS(=O)(=O)c2ccc(NC(=S)NC(=O)/C=C/c3cccs3)cc2)s1,4.76% (active)
22,COC(=O)[C@]12C[C@H](CC(=O)NCc3ccc(OC)c(OC)c3)C(=O)N(Cc3ccccc3)C1=C[C@H](C(C)C)O[C@@H]2C1CC1,0.87% (inactive)

row,Compound,inhibition
1,CCOC(=O)N1CCN(C(=O)CSc2nc(C)nc3c2c(=O)n(C)c(=O)n3C)CC1,-1.46% (inactive)
2,COC(=O)[C@]12C[C@H](CC(=O)NCCCCc3ccccc3)C(=O)N(Cc3ccc4c(c3)OCO4)C1=C[C@H](C(C)(C)C)O[C@@H]2C,1.75% (inactive)
3,Cc1cc(=O)oc2c3c(cc(OCC(=O)NCc4ccccn4)c12)OC(C)(C)CC3,2.4% (inactive)
4,COC(=O)c1c(-c2ccc(OC)cc2)c2c(c3c4cc(OC)ccc4n(S(=O)(=O)c4ccc(F)cc4)c13)C(=O)N(C)C2,1.35% (inactive)
5,CSCc1nnc(NC(=O)c2ccc(S(=O)(=O)N3CCCCC3C)cc2)o1 (stereo not drawn),-0.31% (inactive)
6,CCN1C(=O)N[C@@H](CCc2ccccc2)C(C(=O)OC)=C1C,0.27% (inactive)
7,Cc1ccc(NC(=O)N2c3ccccc3SC2c2ccco2)c(C)c1 (stereo not drawn),-0.74% (inactive)
8,COc1ccc(/C=C/C(=O)Nc2ccc(C34CC5CC(CC(O)(C5)C3)C4)cc2)cc1OC,2.4% (inactive)
9,N#Cc1ccc(S(=O)(=O)NCC(=O)OCC(=O)NCCc2ccccc2)cc1,0.77% (inactive)
10,CC(=O)C1=C(C)NC(C)=C(C(C)=O)C1c1cn(-c2ccccc2)nc1-c1cccs1,1.65% (inactive)
11,O=C(O)Cn1cnc2c(NCc3ccccc3)ncnc21,0.37% (inactive)
12,CCOC(=O)Cn1c2c(n(-c3ccc(F)cc3)c1=O)C=C(c1ccccc1)[C@@H](C)C(C(=O)N(C)C1CCCCC1)=C2,-0.4% (inactive)
13,CCCCCCCCN1C(=O)[C@@H](CC(=O)NCc2ccccc2)C[C@@]2(C(=O)OC)C1=C[C@H](C(C)(C)C)O[C@@H]2C,0.32% (inactive)
14,COc1cc(C=NC2CCCCC2)ccc1O,3.96% (inactive)
15,Cc1ccc(C(=O)N/N=C/c2sc(=O)n(Cc3cccc(C(=O)O)c3)c2Cl)cc1,6.02% (active)
16,COCC1CCN(C(=O)C2CCC(=O)N(CC3CCCCC3)C2)CC1 (stereo not drawn),-0.21% (inactive)
17,O=C(Cc1ccc([N+](=O)[O-])cc1)N/N=C/c1ccco1,1.04% (inactive)
18,N#Cc1cccc(C(=O)NCC2CCN(C(=O)C(=O)c3cc4ccccc4o3)CC2)c1,1.67% (inactive)
19,Oc1oc(-c2ccccc2Br)nc1/C=N/c1ccccn1,2.4% (inactive)
20,CC(C)OCCCNC(=O)CNC(=O)c1cccs1,0.37% (inactive)
21,CN(Cc1ccccc1)C(=O)[C@@H]1CCCN1C(=O)[C@@H]1CCCN1C(=O)c1c(F)cccc1F,1.12% (inactive)
22,CCOc1cc(/C=N/NC(=O)CN2CCCCC2)ccc1O,0.86% (inactive)

row,Compound,inhibition
1,O=C(CNC(=O)c1cccnc1)N/N=C/c1cc(Br)c(O)c(Br)c1,8.83% (active)
2,COc1ccccc1CC(=O)Nc1ccc(S(=O)(=O)N2CCCC2)cc1,-0.82% (inactive)
3,Cc1ccc(S(=O)(=O)c2c(N)n(C)c3nc4ccccc4nc23)cc1,4.64% (active)
4,CCOC(=O)c1ccc(NNC(C)=O)c([N+](=O)[O-])c1,-0.39% (inactive)
5,O=C1N=C(N2CCOCC2)S/C1=C\C=C/c1ccccc1,3.23% (inactive)
6,NCCCCCC(=O)N/N=C/c1ccc2nccnc2c1,4.64% (active)
7,CC1(C)CC(=O)C/C(=N\NC(=O)c2cccs2)C1,0.04% (inactive)
8,CC(C)CC(CCc1ccccc1)OS(N)(=O)=O (stereo not drawn),0.27% (inactive)
9,COc1ccc(/C=C2\SC(=O)N(CCC(=O)NC3CCS(=O)(=O)C3)C2=O)cc1 (stereo not drawn),7.15% (active)
10,Cc1cc(C)nc(NC2=NCC(=O)N2c2ccc(Cl)cc2)n1,3.92% (inactive)
11,CC1CCCN(c2cccc3c2S(=O)(=O)N(Cc2ccc(F)cc2)[C@@H](C)[C@H](c2ccccc2)O3)C1 (stereo partly drawn),0.93% (inactive)
12,Cc1cc(OC(=O)NCCc2ccc(F)cc2)ccc1F,0.24% (inactive)
13,Cc1ccc2nc(-c3ccc(CN4CCC(n5cc(-c6ccccc6)[nH]c5=O)CC4)cc3)c(-c3ccccc3)nc2c1,1.47% (inactive)
14,Cc1ccc(Cl)cc1-c1ccc(/C=N/n2cnnc2)o1,4.94% (active)
15,COc1ccc(S(=O)(=O)NC(C)c2ccccc2)cc1C(=O)N1CCCCC1 (stereo not drawn),0.8% (inactive)
16,COC(=O)[C@]12C[C@H](CC(=O)NCCC(C)C)C(=O)N(CCc3ccc(OC)c(OC)c3)C1=C[C@H](C(C)(C)C)O[C@@H]2C,-0.48% (inactive)
17,Cc1cc(C)cc(OCC(=O)NNC(=O)c2cc3ccccc3oc2=O)c1,0.25% (inactive)
18,CC(C(=O)Nc1ccccc1-c1ccccc1)N1CCOCC1 (stereo not drawn),0.29% (inactive)
19,Nc1nnnn1/N=C/c1cccc(Br)c1,0.5% (inactive)
20,Cc1cc(C(=O)N/N=C/c2ccc(N3CCOCC3)cc2)c(C)o1,5.02% (active)
21,Cc1cccc(C)c1NC(=O)C(Cl)C(=O)c1ccccc1 (stereo not drawn),-0.19% (inactive)
22,CC(C)(C)OC(=O)N/N=C/c1ccc(C(=O)O)cc1,1.73% (inactive)

row,Compound,inhibition
1,O=C(CNC(=O)C1COc2ccccc2O1)N/N=C/c1cc(Br)c(O)c(Br)c1 (stereo not drawn),4.96% (active)
2,O=S1(=O)c2ccc(Br)cc2-n2nncc2CN1Cc1cccc(Cl)c1,0.62% (inactive)
3,COc1ccc(CNS(=O)(=O)c2cc(Br)ccc2Br)cc1,0.62% (inactive)
4,CN1C(=O)CN2CCc3ccccc3C2c2cc(Cl)ccc21 (stereo not drawn),1.04% (inactive)
5,Cc1ccc(S(=O)(=O)N(C)c2ccc(OCC(=O)OCc3ccc(C#N)cc3)cc2)cc1,7.12% (active)
6,Cc1nc2nc(SCC(=O)Nc3cccc(F)c3)[nH]c2cc1Br,-0.88% (inactive)
7,COC(=O)C1=C(C)N(Cc2ccc(C(F)(F)F)cc2)C(=NCc2ccc(C(F)(F)F)cc2)NC1c1cccc(Cl)c1 (stereo not drawn),-2.13% (inactive)
8,C=CCN=C1NC(c2cccc(C(F)(F)F)c2)C(C(=O)OC)=C(C)N1C (stereo not drawn),-0.08% (inactive)
9,CC(C)(C)c1ccc(S(=O)(=O)NCC2CCN(C(=O)C(=O)c3cc4ccccc4o3)CC2)cc1,1.27% (inactive)
10,CC1(C)N=C(c2ccccn2)C(C)(C)N1O,0.21% (inactive)
11,CC(=O)C1=C(C)N(Cc2ccc(Cl)cc2)C(=S)NC1c1ccc(F)cc1 (stereo not drawn),0.08% (inactive)
12,COc1ccc(OC)c(C2C3=C(N=c4s/c(=C\c5cccc(O)c5)c(=O)n42)c2ccccc2CC3)c1 (stereo not drawn),5.07% (active)
13,CN(C)c1ccc(/C=N/NC(=O)c2ccc(Cn3cc(Br)cn3)o2)cc1,4.19% (inactive)
14,O=C(O)c1ccc(N/N=C/c2cn(-c3ccccc3)nc2-c2cccs2)cc1,8.7% (active)
15,COc1cc(/C=N/Nc2nn3cnnc3c3ccccc23)cc(OC)c1OC,5.31% (active)
16,CNC[C@H](CC1CCCCC1)NC[C@H](NCCC1CCCC1)[C@H](C)O,0.32% (inactive)
17,O=C(NC(Cc1c[nH]c2ccccc12)C(=O)N/N=C/c1ccc(Br)cc1)c1cccs1 (stereo not drawn),1.85% (inactive)
18,O=C1CN(C(=O)COc2c(Cl)cccc2Cl)c2ccccc2N1,-0.91% (inactive)
19,CCN(CC)c1ccc(/C=N/NC(=O)CNC(=O)c2cccnc2)cc1,4.63% (active)
20,COC(=O)C1=C(C)N(Cc2ccc(C(F)(F)F)cc2)C(=NCc2ccccc2)NC1c1ccccc1C(F)(F)F (stereo not drawn),2.37% (inactive)
21,CC1(C(=O)N/N=C/c2cc3c(cc2Br)OCO3)CC1(Br)Br (stereo not drawn),2.89% (inactive)
22,Cc1c(Cl)c([N+](=O)[O-])nn1Cc1ccc(C(=O)N/N=C\c2cc(Cl)ccc2O)o1,0.28% (inactive)
